From PubChem BioAssay
ALDH1A1 block: ALDH1A1 (human) enzyme inhibition. Potency, µM (titrated, usually from 75.3 µM), for inactives: at the top dose activity, negative = inhibition, usual class: inhibitors. Purified ALDH1A1, NADH fluorescence, propionaldehyde substrate. 7.3% of 220,000 active. P00352; active means well fitted inhibition curve with a large enough effect, not every such curve was filed as active; inconclusive means small, poorly fitted or top-dose-only effect, or another doubt; inactive means no such curve, though single readings can be large or run the other way;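 further: plate controls were no enzyme wells and a reference inhibitor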
PLK1 PBD block: blocks phosphopeptide binding to human PLK1 polo-box domain; 2.8% of 360,000 active; Plk1 PBD binding of FITC phosphopeptide, fluorescence polarization; P53350; Potency, µM, without a hit: max response, negative = inhibition, actives largely listed as inhibitors; further: series mostly up to about 57 µM; nearly all actives have a fitted effect of over 65% in size
RORg inh: ROR gamma (mouse) transcription inhibition | P51450 | Drosophila S2 Gal4-RORgamma UAS-luciferase reporter, 20 h | Potency, µM (doses to about 53.6 µM), for the others: at the highest dose activity change, negative = inhibition, most hits filed as inhibitors | 5.4% of 310,000 active; further: nearly all actives have a fitted effect of over 60% in size
Target sequence (P51450 whole entry, looked up, the tested form may be a part): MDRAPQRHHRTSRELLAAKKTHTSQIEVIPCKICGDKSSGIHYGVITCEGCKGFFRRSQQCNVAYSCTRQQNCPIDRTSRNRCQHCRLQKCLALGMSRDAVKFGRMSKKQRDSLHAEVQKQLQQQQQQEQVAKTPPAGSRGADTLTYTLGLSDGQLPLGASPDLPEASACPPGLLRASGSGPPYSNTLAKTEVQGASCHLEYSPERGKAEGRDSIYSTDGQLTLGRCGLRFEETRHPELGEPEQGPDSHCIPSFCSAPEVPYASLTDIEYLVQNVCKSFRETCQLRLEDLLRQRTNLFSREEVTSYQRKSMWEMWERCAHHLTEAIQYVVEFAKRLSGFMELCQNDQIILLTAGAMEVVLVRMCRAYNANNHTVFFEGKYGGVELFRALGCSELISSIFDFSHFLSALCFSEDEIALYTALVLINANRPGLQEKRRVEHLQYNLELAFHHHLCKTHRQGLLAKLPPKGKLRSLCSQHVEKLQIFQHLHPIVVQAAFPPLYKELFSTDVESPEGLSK
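A Gal4/UAS one-hybrid system in insect cells: metallothionein-promoter Gal4–ROR gamma fusion plus Photinus luciferase reporter. Copper sulfate 700 uM final, 20 hr ambient incubation, luminescent detection after 10 min with reagent.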
Gal4-VP16 FLuc: counter-screen for ROR gamma inhibitors: Gal4-VP16 reporter; AID 2546; 3.5% of 310,000 active; Drosophila S2 Gal4-VP16 UAS-luciferase, luminescence, 20 h; Potency, µM (top dose mostly 53.6 µM), for inactives: top-dose activity, negative = inhibition, hits mostly inhibitors;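 further: Gal4-VP16 expression switched on by copper sulfate through the metallothionein promoter; nearly all actives have a fitted effect of over 50% in size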
Sfp inh: blocks B. subtilis Sfp PPTase activity | Biochemical Sfp PPTase activity, qHTS | Potency, µM, without a hit: largest response in the series, negative = inhibition, hits mostly inhibitors | 3.5% of 310,000 active;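 further: the enzyme is Sfp with the accession as filed and its product quenches rhodamine fluorescence; 0% = enzyme reaction without inhibitor and -100% = no enzyme wells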
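Fluorescence-quenching assay with 15 nM Sfp, 5 uM rhodamine-CoA and 12.5 uM BHQ-2-labelled ybbR peptide in pH 7.6 Hepes/MgCl2 buffer. Enzyme was pre-incubated with compound for 15 min at room temperature. Rate was taken from the 30-min fluorescence change (525/598 nm).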
* = called active by the depositor; [ ] = dose if it differs, or a comment. Most compounds without a hit are left out; they make up all but 12% or so of the library. Unless noted, the call rests on the fitted dose curve; in most records, active means well fitted curve in the direction sought with a large enough effect; inconclusive means small, poorly fitted or top-dose-only effect, or another doubt; inactive means no such curve, though single readings can be large; an effect the other way counts as inactive or inconclusive. Unless noted, on the % scale 0 is the no-effect control and ±100 the full control effect; potency means the concentration at half of the fitted maximal effect.

CC(=O)NC1Sc2ccccc2N=C1c1ccccc1 (stereo not drawn) was read as ALDH1A1 block 25µM*, PLK1 PBD block 19µM*, RORg inh 21%, Gal4-VP16 FLuc -28% and Sfp inh 16µM*.
CCOc1ccccc1CNc1ncnc2ccc(-c3c(C)noc3C)cc12 was read as RORg inh 40µM*, Gal4-VP16 FLuc inconclusive and Sfp inh -9%.
CCCCC[n+]1ccn(-c2nc3ccccc3nc2[N-]S(=O)(=O)c2ccc(C)cc2)c1 was read as ALDH1A1 block inconclusive, PLK1 PBD block -15%, RORg inh inconclusive, Gal4-VP16 FLuc -12% and Sfp inh 56µM*.
For O=C(NCc1cccc(Cl)c1)c1ccc2nc[nH]c2c1 the results were ALDH1A1 block 5%, PLK1 PBD block -5%, RORg inh -12%, Gal4-VP16 FLuc 1% and Sfp inh 13%.
`Cc1ccc(SCC(c2ccccc2)N2CCN(C)CCC2=O)cc1` (stereo not drawn) gave RORg inh -19%, Gal4-VP16 FLuc -4% and Sfp inh 4%.
`CCOc1cc(C=O)cc(Cl)c1OCC(N)=O` gave ALDH1A1 block 7.1µM*, PLK1 PBD block -30%, RORg inh 2%, Gal4-VP16 FLuc 1% and Sfp inh -10%.
`O=C(COc1ccccc1)NC(=S)Nc1cccc(NC(=O)c2ccccc2Cl)c1` gave ALDH1A1 block 10µM*, PLK1 PBD block -4%, RORg inh inconclusive, Gal4-VP16 FLuc -15% and Sfp inh 16%.
COc1ccc(S(=O)(=O)Nc2cc(C(=O)NC3CCCCCC3)ccc2N2CCOCC2)cc1 was read as ALDH1A1 block 3.5µM*, PLK1 PBD block -10%, RORg inh inconclusive, Gal4-VP16 FLuc -3% and Sfp inh 7%.
Screening Clc1ccc(-c2cc3ccccc3nc2N2CCOCC2)cc1 returned ALDH1A1 block inconclusive, PLK1 PBD block 15µM*, RORg inh 10%, Gal4-VP16 FLuc 4% and Sfp inh -7%.
Screening CC1CCN(C(c2ccccc2)c2nnnn2C(C)(C)C)CC1 (stereo not drawn) returned ALDH1A1 block 0%, PLK1 PBD block -5%, RORg inh inconclusive, Gal4-VP16 FLuc 3.2µM* and Sfp inh -20%.
For COc1ccc(CCNC(=O)CSc2nc3[nH]ncc3c(=O)n2-c2ccc(Cl)cc2Cl)cc1OC the results were ALDH1A1 block 6%, PLK1 PBD block 4%, RORg inh 31%, Gal4-VP16 FLuc -12% and Sfp inh 13%.
CC(C)NC(=S)N=Nc1c(O)[nH]c2ccc(C(C)C)cc12 was read as ALDH1A1 block 5%, PLK1 PBD block -4%, RORg inh 5µM*, Gal4-VP16 FLuc 4.5µM* and Sfp inh 18%.
CCNC(=O)C1(C)CCCN(C(=O)c2sc(-c3ccccc3)nc2C)C1 (stereo not drawn) was read as PLK1 PBD block -7%.
`CN(C)/C=C/c1c([N+](=O)[O-])c2ccc(O)cc2n1-c1ccccc1` gave ALDH1A1 block -15%, PLK1 PBD block 0%, RORg inh 14%, Gal4-VP16 FLuc -2% and Sfp inh 2.5µM*.
Screening CCOC(=O)C(C)(C)[C@H](O)C(C)C returned ALDH1A1 block 0%[13.5 µM].
For CCCCC(C(=O)O)C(C)CC(=O)Nc1nncs1 (stereo not drawn) the results were PLK1 PBD block 21µM*, RORg inh -1%, Gal4-VP16 FLuc -2% and Sfp inh 12%.
For Cc1sc2nc(SCC(=O)NCc3ccco3)n(C)c(=O)c2c1C the results were ALDH1A1 block 1%, PLK1 PBD block -3%, RORg inh 18%, Gal4-VP16 FLuc -1% and Sfp inh 10%.
For COc1ccc(CN(Cc2ccc(C(=O)O)cc2)C(=S)Nc2ccccc2F)cc1OC the results were ALDH1A1 block 13µM*, PLK1 PBD block -12%, RORg inh 14%, Gal4-VP16 FLuc -13% and Sfp inh 50µM*.
O=c1[nH]c2ccccc2c2oc(CCl)nc12 was read as ALDH1A1 block inconclusive, PLK1 PBD block inconclusive, RORg inh 18%, Gal4-VP16 FLuc -5% and Sfp inh 6.3µM*.
